Bioassay records (PubChem BioAssay)
Compounds with a hit are over-represented: about 2.4% of the library has one in this group of screens.
HUVEC tox IL1B: toxic to HUVEC cells under IL-1B stimulation. 94,000 tested, 0.41% active. HUVEC cell count loss, Hoechst imaging, IL-1B stimulated. cell count reduction, % at 2 µM;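 active = cell count reduction more than 3 SD above the screen-wide mean, cut at about 70% in these data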;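 also: normalized per plate to untreated control cells as the no-loss baseline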
PTK2B oligo ant: blocks oligomerization of human Pyk2 in cells. Q14289. Q293 cells, Pyk2 FERM NanoBiT luminescence; hits give low values. z-score (the deposit names both 25 µM and 10 µM). 99,000 tested, 0.83% active;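 active = Z-score of -3 or lower, scaled per plate to the spread of control and sample wells; inactive = z-score above -3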;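 also: negative z-score means lost luminescence so less FERM oligomerization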
Target sequence (Q14289 whole entry, looked up): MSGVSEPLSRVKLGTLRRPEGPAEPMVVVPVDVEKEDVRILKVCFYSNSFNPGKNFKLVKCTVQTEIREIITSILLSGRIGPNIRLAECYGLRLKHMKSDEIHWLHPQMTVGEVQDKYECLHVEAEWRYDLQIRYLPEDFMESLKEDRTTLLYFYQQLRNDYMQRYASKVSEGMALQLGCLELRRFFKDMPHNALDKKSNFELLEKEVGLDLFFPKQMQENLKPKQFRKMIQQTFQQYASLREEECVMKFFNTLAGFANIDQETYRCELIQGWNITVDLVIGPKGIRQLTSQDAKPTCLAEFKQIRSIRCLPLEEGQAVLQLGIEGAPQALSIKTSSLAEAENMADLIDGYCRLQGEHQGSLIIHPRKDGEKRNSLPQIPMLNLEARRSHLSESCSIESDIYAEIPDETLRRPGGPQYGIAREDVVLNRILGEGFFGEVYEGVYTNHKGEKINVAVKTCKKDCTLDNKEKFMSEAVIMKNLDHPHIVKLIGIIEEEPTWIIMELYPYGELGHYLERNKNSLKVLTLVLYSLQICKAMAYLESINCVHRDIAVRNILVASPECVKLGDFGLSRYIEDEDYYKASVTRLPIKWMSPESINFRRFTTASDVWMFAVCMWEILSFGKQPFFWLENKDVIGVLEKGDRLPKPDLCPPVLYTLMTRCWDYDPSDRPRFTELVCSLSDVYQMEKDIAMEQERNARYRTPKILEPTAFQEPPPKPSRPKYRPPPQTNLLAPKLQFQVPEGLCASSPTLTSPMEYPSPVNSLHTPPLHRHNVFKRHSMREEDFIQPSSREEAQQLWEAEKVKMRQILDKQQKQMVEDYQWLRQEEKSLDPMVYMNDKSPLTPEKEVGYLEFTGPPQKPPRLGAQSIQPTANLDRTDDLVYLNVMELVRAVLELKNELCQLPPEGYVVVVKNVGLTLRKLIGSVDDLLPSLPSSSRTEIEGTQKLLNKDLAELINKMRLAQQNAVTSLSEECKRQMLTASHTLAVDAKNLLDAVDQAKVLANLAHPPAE
IL1B NFkB inh: blocks IL-1B driven NFkB nuclear translocation in HUVEC cells | HUVEC IL-1B NFkB p65 nuclear translocation imaging | 94,000 tested, 0.43% active | AID 796 | inhibition, % at 2 µM;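 active = inhibition above about 30% together with a positive call from visual inspection of the well image, limit read from the data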;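 also: nuclear over cytoplasmic p65 intensity ratio measured by imaging; 0% = IL-1B stimulated DMSO wells and 100% = unstimulated DMSO wells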
IL1B NFkB pot: enhances IL-1B driven NFkB nuclear translocation | HUVEC IL-1B NFkB p65 nuclear translocation imaging | activation, % at 2 µM | 94,000 tested, 0.3% active;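 active = activation above 40%, about the mean plus 3 SD, also judged a hit on visual image review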;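 also: percent activation is computed from the nuclear over cytoplasmic p65 intensity ratio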
FAK inh: inhibitors of human focal adhesion kinase; Q05397; biochemical FAK kinase activity assay; inhibition, %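 (tested at 7 µM)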; 97,000 tested, 0.84% active; AID 727; in the data active = inhibition above about 19%;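 also: 0% = DMSO and 100% = reference compound high control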
JNK3 inh: blocks human JNK3 kinase activity; P53779; purified JNK3 kinase activity, HTS; inhibition, % at 8 µM; 60,000 tested, 0.61% active; AID 746; in the data active = inhibition above about 17%;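 also: 0% = DMSO and 100% = reference inhibitor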
Starred values were filed as active, the others as inactive; · = no result shown.

SMILES	HUVEC tox IL1B	PTK2B oligo ant	IL1B NFkB inh	IL1B NFkB pot	FAK inh	JNK3 inh
O=C1CCCC2=C1C(c1ccc(Cl)cc1)N1C(=O)CCSC1=N2 (centres undefined)	-8	-0.39	7	-7	1	·
O=C(O)CSc1nnc(CNc2cccc(C(F)(F)F)c2)n1Cc1ccco1	-65	0.33	-6	5	-2	-1
COc1ccc(S(=O)(=O)N(C)c2ccc(C(=O)NCCC(C)C)cc2)cc1	-30	-0.71	-11	11	-1	·
O=C(Nc1ccc2nc(-c3ccco3)c(-c3ccco3)nc2c1)NC1CC1	-16	-0.13	-10	10	92*	·
Cc1ccc(C)c(N2CCN(C(=O)CC3Sc4ccccc4NC3=O)CC2)c1 (centres undefined)	79*	·	5	-5	0	-2
c1ccc(-c2n[nH]c3c2CCC3)cc1	-6	-0.95	6	-6	10	18*
CCN(Cc1ccccc1)C(=O)CCc1nc(-c2ccc(C)cc2)no1	-35	-1.1	-10	10	2	-3
CCNc1nc2c(c(=O)n(C)c(=O)n2C)n1Cc1ccc(Cl)cc1	·	·	·	·	·	4
CCOC(=O)c1[nH]c(C)c(C(=O)Nc2cc(OC)ccc2OC)c1C	80*	-1.7	30*	-30	-2	5
C=CCn1c(N)c(C(=O)Nc2ccc(C)c(C)c2)c2nc3ccccc3nc21	-1	-4*	4	-4	-15	·
CC(C)(C)c1ccc(C2C3=C(CCCC3=O)NC3=C2C(=O)c2ccccc23)cc1 (centres undefined)	-30	-0.02	-4	4	2	·
COc1cccc(NC(=O)Nc2ccc3c(c2)N(C)C(=O)CS3)c1	-21	-4*	1	-1	3	·
Cc1cc(C(=O)OCc2nnc(-c3ccccc3)o2)c(C)n1-c1ccccc1	·	1.9	·	·	·	·
COc1cc(-c2nnc3sc(-c4ccccn4)nn23)cc(OC)c1OC	·	·	·	·	·	3
CC(=O)Nc1cccc(NC(=O)CSc2ncc(-c3ccc(Cl)cc3)n2Cc2ccco2)c1	-15	-3.7*	-10	10	-3	-1
CCOC(=O)CC(=O)CSc1ncnc2c1oc1ccccc12	-7	-0.61	-5	5	-44	42*
COc1cccc2c(=O)c(C/C=C(/C)Cl)c(C)[nH]c12	4	-1.3	3	-3	3	18*
COc1ccccc1-c1nnc(N(C)C(=O)C2CCCO2)s1 (centres undefined)	4	1.7	6	-6	-3	·
FC(F)(F)c1cccc(-c2nnc(-c3ccccc3)c(N3CCOCC3)n2)c1	-37	-3.9*	0	0	3	·
Clc1ccc(-n2nnnc2-c2cnc(-c3ccncc3)nc2-c2cccs2)cc1	-157	-1.2	-13	13	10	·
CCCn1c(-c2cccnc2Cl)nc2cc(Cl)c(Cl)cc21	-8	-3.7*	7	-7	10	·
COc1ccc(Cn2c(=O)sc3ccccc32)cc1	10	-1.9	-8	8	-1	-3
O=C(OCn1ncc(Br)c(Br)c1=O)c1c(F)cccc1F	32	·	89*	-89	0	·
CCOc1ccc(S(=O)(=O)N(CCO)CCO)cc1-c1nc2c(C(C)(C)C)nn(C)c2c(=O)[nH]1	7	-0.73	4	-4	1	·
COC(=O)CSc1nnc(CNC(=O)c2cc(OC)c(OC)c(OC)c2)n1C	78*	0.67	12	-12	-2	5
SMILES	HUVEC tox IL1B	PTK2B oligo ant	IL1B NFkB inh	IL1B NFkB pot	FAK inh	JNK3 inh
CCC1c2ccc(C)n2CCN1C(=O)Nc1ccccc1C(=O)OC (centres undefined)	92*	-0.73	1	-1	4	-2
CCc1ccccc1N(CC)C(=O)CCc1nc(-c2ccc(C)cc2)no1	-9	-3*	-21	21	3	1
CC(=O)Nc1ccccc1-c1nnc(SCc2ccccc2Cl)[nH]c1=O	-90	-2.5	-1	1	-3	·
Cc1nn(-c2ncc(C(F)(F)F)cc2Cl)c(=O)n1-c1ccccc1Cl	19	1.6	31*	-31	0	·
O=c1c2ccccc2nc(/C=C/c2ccc([N+](=O)[O-])o2)n1CCCO	-9	-0.47	15	-15	-4	·
COc1ccccc1NC(=O)CSc1nnnn1-c1ccc(C)cc1	-19	-1.6	-41	41*	2	·
O=C(CSc1nnc(COc2ccccc2)n1-c1ccccc1)c1cccs1	·	-0.41	·	·	·	-3
COc1c(Cl)cc(C(=O)Nc2ccccc2C(=O)O)cc1Cl	-17	-3.1*	2	-2	-5	·
Cc1ccc(C(=O)CSc2nnc(CNc3nc(-c4ccccc4)cs3)n2C)cc1	4	0.67	12	-12	3	-2
COc1ccc(C2CC(=O)c3c(C)nc(N4CCN(c5ccccc5)CC4)nc3C2)cc1 (centres undefined)	16	0.94	-15	15	-2	-8
CC(C)n1cnc2cc(NCc3ccccn3)ccc21	-16	-0.73	25	-25	1	·
O=C(CCCCCn1c(SCC(=O)c2ccccc2)nc2ccccc2c1=O)NCc1ccco1	-6	-1.6	-9	9	7	28*
O=C(COC(=O)c1cc(=O)[nH]c2ccccc12)NC(=O)NC1CCCCC1	-9	-3.7*	-10	10	3	9
COc1cc(/C=N/N(C)c2ccccc2)cc(Cl)c1O	-9	-3*	-14	14	-1	·
COc1ccc(C(=O)NCc2n[nH]c(=S)n2-c2ccccc2)cc1OC	18	0.55	0	0	0	·
CCc1ccc2nc(SCC(=O)N3CC(=O)Nc4ccccc43)c(C#N)cc2c1	33	-3.4*	23	-23	0	·
CCCc1cc(=O)[nH]c(NCc2ccc(Cl)cc2)n1	90*	0.31	0	0	3	4
CSc1nnnn1-c1cccc(O)c1	-26	-0.22	-1	1	-2	-3
O=C(c1cc2ccccc2oc1=O)N(Cc1cccs1)Cc1ccccc1Cl	94*	-2.7	-3	3	7	·
CCOC(=O)c1c(N)sc2c(NC(C)=O)cccc12	9	0.56	5	-5	6	-2
O=S(=O)(CCSc1nc2ccccc2o1)c1nc2ccccc2s1	-10	-3.1*	-12	12	-1	-5
COCCN(C(=O)CCC(=O)Nc1cccnc1)C(C(=O)NC1CCCCC1)c1ccccc1 (centres undefined)	-31	0.95	-1	1	0	0
N#CC1=C(SCC(=O)c2ccccc2)NC2=C(C(=O)CCC2)C1c1ccco1 (centres undefined)	·	-0.67	·	·	·	58*
O=C(COC(=O)c1c2c(nc3ccccc13)CCCC2)Nc1ccc2c(c1)OCO2	5	-3.5*	2	-2	10	·
O=S(=O)(c1ccccc1)c1cnn(-c2ccccc2)c1-c1ccc(F)cc1	31	-2.3	5	-5	6	·
